What was measured:
[1] = biological target: Serine/threonine-protein kinase MRCK alpha (Homo sapiens) (UniProt Q5VT25); conditions: at 0.1 µM
[2] = biological target: Serine/threonine-protein kinase MRCK alpha (Homo sapiens) (UniProt Q5VT25); conditions: at 1 µM
[3] = biological target: Serine/threonine-protein kinase MRCK beta (Homo sapiens) (UniProt Q9Y5S2); conditions: at 0.1 µM
[4] = biological target: Serine/threonine-protein kinase MRCK beta (Homo sapiens) (UniProt Q9Y5S2); conditions: at 1 µM
[5] = biological target: Ribosomal protein S6 kinase alpha-5 (Homo sapiens) (UniProt O75582); conditions: at 0.1 µM
[6] = biological target: Ribosomal protein S6 kinase alpha-5 (Homo sapiens) (UniProt O75582); conditions: at 1 µM
[7] = biological target: Ribosomal protein S6 kinase alpha-4 (Homo sapiens) (UniProt O75676); conditions: at 0.1 µM
[8] = biological target: Ribosomal protein S6 kinase alpha-4 (Homo sapiens) (UniProt O75676); conditions: at 1 µM
[9] = biological target: Ribosomal protein S6 kinase beta-1 (Homo sapiens) (UniProt P23443); conditions: at 0.1 µM
[10] = biological target: Ribosomal protein S6 kinase beta-1 (Homo sapiens) (UniProt P23443); conditions: at 1 µM
[11] = biological target: T1, 3-phosphoinositide-dependent protein kinase 1 (Homo sapiens) (UniProt O15530); conditions: at 0.1 µM;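 further: values are mean inhibition of PDK1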
T1 sequence (whole entry): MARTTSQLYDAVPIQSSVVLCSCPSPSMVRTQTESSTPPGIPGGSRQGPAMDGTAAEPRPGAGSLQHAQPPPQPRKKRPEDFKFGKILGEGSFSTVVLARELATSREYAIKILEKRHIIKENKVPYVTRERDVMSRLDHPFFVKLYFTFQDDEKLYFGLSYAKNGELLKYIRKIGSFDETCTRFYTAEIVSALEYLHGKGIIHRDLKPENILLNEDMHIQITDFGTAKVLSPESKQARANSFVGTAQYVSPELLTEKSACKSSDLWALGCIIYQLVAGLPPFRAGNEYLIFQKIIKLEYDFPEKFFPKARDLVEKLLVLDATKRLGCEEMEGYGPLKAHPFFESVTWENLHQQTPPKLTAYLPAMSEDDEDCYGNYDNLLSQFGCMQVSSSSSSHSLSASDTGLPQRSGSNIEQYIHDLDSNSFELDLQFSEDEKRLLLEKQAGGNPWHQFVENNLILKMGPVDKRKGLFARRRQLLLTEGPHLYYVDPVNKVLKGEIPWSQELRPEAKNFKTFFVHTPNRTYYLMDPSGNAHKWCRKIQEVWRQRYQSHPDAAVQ

[12] = biological target: cAMP-dependent protein kinase catalytic subunit alpha (Homo sapiens) (UniProt P17612); conditions: at 0.1 µM
[13] = biological target: cAMP-dependent protein kinase catalytic subunit alpha (Homo sapiens) (UniProt P17612); conditions: at 1 µM
[14] = biological target: Protein kinase C alpha type (Homo sapiens) (UniProt P17252); conditions: at 0.1 µM
[15] = biological target: Protein kinase C alpha type (Homo sapiens) (UniProt P17252); conditions: at 1 µM
[16] = biological target: Protein kinase C beta type (Homo sapiens) (UniProt P05771); conditions: at 0.1 µM
[17] = biological target: Protein kinase C beta type (Homo sapiens) (UniProt P05771); conditions: at 1 µM
[18] = biological target: Protein kinase C eta type (Homo sapiens) (UniProt P24723); conditions: at 0.1 µM
[19] = biological target: Protein kinase C eta type (Homo sapiens) (UniProt P24723); conditions: at 1 µM
[20] = biological target: Protein kinase C gamma type (Homo sapiens) (UniProt P05129); conditions: at 0.1 µM;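 further: values are mean percent inhibition of PKC gamma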

Chain of Protein kinase C beta type (Homo sapiens) (P05771 2-671 limits assumed): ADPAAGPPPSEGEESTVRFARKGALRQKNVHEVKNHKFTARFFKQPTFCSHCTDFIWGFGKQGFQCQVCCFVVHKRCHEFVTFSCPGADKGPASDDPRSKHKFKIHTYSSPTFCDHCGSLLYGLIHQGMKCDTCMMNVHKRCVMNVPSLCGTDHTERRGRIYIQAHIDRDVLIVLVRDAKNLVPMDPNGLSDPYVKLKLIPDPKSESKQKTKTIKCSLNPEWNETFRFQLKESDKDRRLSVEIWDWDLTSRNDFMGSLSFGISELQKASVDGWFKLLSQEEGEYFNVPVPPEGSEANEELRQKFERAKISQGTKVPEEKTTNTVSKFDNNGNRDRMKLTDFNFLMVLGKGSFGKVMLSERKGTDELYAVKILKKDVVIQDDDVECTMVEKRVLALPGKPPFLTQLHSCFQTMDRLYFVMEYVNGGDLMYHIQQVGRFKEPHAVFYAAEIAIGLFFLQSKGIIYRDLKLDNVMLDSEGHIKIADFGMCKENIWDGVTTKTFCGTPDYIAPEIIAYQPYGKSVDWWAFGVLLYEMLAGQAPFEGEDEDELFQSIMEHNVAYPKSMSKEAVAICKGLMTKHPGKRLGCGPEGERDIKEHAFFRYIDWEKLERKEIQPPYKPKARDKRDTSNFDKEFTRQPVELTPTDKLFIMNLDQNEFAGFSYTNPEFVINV
Chain of Ribosomal protein S6 kinase alpha-5 (Homo sapiens) (O75582 whole entry, looked up): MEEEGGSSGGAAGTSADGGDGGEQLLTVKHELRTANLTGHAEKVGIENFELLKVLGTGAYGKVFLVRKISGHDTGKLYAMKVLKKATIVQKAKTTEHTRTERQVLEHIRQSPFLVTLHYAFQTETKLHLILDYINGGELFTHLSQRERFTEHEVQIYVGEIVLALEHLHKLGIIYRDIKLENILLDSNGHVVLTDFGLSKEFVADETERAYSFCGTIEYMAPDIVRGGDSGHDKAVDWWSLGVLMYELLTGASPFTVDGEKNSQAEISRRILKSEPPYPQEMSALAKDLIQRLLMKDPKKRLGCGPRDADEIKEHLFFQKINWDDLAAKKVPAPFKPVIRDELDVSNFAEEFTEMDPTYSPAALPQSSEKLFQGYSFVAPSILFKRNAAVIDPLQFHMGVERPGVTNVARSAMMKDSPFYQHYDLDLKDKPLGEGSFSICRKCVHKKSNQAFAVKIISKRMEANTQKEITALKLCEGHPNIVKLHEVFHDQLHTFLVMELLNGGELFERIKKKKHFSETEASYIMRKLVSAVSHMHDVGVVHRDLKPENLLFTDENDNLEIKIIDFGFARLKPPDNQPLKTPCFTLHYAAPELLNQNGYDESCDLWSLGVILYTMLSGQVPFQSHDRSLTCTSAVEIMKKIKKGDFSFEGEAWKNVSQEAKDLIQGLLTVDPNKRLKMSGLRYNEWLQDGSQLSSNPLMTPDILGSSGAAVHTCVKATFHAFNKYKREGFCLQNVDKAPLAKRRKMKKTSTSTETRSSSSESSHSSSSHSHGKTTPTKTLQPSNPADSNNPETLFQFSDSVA
Chain of Ribosomal protein S6 kinase alpha-4 (Homo sapiens) (O75676 whole entry, looked up): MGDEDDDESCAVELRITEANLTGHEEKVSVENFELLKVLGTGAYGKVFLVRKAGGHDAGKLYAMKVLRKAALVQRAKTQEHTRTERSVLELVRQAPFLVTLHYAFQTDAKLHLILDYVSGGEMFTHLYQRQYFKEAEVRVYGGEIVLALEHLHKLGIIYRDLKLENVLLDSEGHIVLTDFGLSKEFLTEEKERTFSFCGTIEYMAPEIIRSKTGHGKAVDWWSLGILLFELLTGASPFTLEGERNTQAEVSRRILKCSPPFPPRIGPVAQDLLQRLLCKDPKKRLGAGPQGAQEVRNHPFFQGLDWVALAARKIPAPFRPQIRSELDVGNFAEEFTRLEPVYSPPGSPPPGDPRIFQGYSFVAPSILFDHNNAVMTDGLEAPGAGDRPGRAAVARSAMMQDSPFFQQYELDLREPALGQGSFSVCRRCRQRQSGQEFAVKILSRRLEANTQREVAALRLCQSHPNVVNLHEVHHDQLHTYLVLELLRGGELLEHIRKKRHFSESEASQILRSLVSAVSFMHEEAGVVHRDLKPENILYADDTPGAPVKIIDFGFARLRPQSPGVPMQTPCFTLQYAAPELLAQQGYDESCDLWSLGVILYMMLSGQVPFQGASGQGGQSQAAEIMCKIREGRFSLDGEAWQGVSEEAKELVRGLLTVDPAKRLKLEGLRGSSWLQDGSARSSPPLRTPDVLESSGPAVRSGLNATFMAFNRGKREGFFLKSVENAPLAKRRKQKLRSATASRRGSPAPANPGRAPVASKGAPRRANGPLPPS
Chain of Protein kinase C eta type (Homo sapiens) (P24723 whole entry): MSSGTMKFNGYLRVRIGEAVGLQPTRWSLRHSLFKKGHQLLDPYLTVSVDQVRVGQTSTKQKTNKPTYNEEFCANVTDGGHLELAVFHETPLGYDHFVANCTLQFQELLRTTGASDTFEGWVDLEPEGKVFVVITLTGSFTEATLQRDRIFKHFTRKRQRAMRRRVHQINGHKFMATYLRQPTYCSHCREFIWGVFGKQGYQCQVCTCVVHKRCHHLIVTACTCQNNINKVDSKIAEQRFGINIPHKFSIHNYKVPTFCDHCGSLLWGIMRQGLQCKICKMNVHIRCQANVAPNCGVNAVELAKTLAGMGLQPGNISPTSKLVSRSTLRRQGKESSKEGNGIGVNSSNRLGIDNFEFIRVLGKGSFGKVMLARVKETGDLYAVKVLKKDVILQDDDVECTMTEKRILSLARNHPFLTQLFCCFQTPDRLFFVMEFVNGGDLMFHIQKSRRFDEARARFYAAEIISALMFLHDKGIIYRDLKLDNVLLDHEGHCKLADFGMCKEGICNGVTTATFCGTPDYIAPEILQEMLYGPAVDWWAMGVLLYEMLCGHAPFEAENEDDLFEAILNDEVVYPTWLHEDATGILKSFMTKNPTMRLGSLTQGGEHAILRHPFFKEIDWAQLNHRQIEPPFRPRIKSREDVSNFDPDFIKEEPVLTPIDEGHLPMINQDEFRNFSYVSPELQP
Chain of Serine/threonine-protein kinase MRCK beta (Homo sapiens) (Q9Y5S2 whole entry): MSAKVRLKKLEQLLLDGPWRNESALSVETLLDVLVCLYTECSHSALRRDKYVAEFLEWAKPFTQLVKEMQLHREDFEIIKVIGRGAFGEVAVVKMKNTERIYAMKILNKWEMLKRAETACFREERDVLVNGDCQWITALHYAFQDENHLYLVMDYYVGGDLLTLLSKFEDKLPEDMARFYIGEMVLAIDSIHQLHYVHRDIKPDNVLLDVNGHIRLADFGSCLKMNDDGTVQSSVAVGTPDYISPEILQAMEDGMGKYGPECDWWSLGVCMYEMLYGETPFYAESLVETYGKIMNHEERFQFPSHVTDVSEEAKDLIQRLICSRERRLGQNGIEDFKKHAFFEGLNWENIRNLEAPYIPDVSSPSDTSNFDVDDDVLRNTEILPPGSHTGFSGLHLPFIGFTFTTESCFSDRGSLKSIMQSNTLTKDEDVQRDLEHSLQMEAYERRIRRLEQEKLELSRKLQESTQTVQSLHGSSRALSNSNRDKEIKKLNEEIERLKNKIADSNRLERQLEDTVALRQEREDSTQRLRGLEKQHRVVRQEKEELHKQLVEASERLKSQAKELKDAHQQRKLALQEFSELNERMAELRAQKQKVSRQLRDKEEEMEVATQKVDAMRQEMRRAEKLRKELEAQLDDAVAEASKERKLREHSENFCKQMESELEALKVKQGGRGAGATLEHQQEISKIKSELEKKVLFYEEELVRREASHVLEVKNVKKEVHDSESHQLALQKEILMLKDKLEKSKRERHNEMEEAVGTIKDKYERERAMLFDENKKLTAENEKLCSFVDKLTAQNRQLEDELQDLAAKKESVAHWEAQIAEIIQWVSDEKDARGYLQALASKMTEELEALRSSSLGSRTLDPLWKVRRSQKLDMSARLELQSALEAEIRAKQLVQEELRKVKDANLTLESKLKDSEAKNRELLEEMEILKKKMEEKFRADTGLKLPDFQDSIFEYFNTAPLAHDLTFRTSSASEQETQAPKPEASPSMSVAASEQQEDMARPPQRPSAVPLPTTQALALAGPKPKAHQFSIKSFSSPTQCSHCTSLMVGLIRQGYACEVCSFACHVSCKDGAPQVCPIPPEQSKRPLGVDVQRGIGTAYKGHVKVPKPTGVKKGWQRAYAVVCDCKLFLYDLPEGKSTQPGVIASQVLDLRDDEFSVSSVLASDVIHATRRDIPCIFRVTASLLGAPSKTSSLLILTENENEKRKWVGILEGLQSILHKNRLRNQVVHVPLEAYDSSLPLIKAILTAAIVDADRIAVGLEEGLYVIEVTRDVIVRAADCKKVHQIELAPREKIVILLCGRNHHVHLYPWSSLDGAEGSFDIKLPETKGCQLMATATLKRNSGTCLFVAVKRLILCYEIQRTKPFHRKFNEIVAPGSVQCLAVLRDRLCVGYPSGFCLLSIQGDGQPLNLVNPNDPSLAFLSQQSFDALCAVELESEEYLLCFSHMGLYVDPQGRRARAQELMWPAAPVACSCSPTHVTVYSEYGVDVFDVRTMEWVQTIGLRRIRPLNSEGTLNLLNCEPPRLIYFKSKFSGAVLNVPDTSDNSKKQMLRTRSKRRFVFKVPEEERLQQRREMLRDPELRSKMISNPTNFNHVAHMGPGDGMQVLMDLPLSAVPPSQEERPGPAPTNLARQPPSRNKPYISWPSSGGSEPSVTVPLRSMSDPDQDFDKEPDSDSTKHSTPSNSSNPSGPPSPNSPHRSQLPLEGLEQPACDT

## CCN1CCC(CC(=O)Nc2n[nH]c3nc(-c4cccs4)c(Br)cc23)CC1
[1]
  inhibition: -1%
[2]
  inhibition: -0.59%
[3]
  inhibition: 0.24%
[4]
  inhibition: 0.47%
[5]
  inhibition: -2.28%
[6]
  inhibition: 0.61%
[7]
  inhibition: -2.08%
[8]
  inhibition: -1.67%
[9]
  inhibition: -1.91%
[10]
  inhibition: 0.59%
[11]
  inhibition: -2.02%
[12]
  inhibition: -1.4%
[13]
  inhibition: 1.75%
[14]
  inhibition: -0.16%
[15]
  inhibition: 0.74%
[16]
  inhibition: 2.07%
[17]
  inhibition: 1.35%
[18]
  inhibition: -3.78%
[19]
  inhibition: 0.16%
[20]
  inhibition: -1.57%

## COc1ccc(-c2coc3ncnc(N)c23)cc1
[1]
  inhibition: 0.52%
[2]
  inhibition: -0.11%
[3]
  inhibition: 1.16%
[4]
  inhibition: 1.93%
[5]
  inhibition: 9.6%
[6]
  inhibition: 8.17%
[7]
  inhibition: 1.64%
[8]
  inhibition: 3.84%
[9]
  inhibition: 1.77%
[10]
  inhibition: 2.26%
[11]
  inhibition: 0.68%
[12]
  inhibition: 1.5%
[13]
  inhibition: 1.74%
[14]
  inhibition: 0.29%
[15]
  inhibition: 1.92%
[16]
  inhibition: -0.46%
[17]
  inhibition: -0.25%
[18]
  inhibition: 3.06%
[19]
  inhibition: 2.62%
[20]
  inhibition: 0.83%

## Cc1cc(O)cc(C)c1/C=C/c1cncc(-c2nn[nH]n2)c1
[1]
  inhibition: -0.28%
[2]
  inhibition: -0.43%
[3]
  inhibition: 0.47%
[4]
  inhibition: 0.57%
[5]
  inhibition: 3.79%
[6]
  inhibition: 1.87%
[7]
  inhibition: 1.46%
[8]
  inhibition: 2.78%
[9]
  inhibition: 1.11%
[10]
  inhibition: 1.97%
[11]
  inhibition: 2.02%
[12]
  inhibition: -1.63%
[13]
  inhibition: -1.78%
[14]
  inhibition: -2.41%
[15]
  inhibition: -0.54%
[16]
  inhibition: 0.1%
[17]
  inhibition: 2.35%
[18]
  inhibition: 1%
[19]
  inhibition: 5.67%
[20]
  inhibition: -3.08%

## CCn1c(-c2nonc2N)nc2c(C#CC(C)(C)O)nc(CN3CCCC3)cc21
[1]
  inhibition: 2.53%
[2]
  inhibition: 0.11%
[3]
  inhibition: 1.98%
[4]
  inhibition: 4.91%
[5]
  inhibition: 0.29%
[6]
  inhibition: 3.07%
[7]
  inhibition: 2%
[8]
  inhibition: 6.06%
[9]
  inhibition: 0.33%
[10]
  inhibition: 1.37%
[11]
  inhibition: 0.46%
[12]
  inhibition: 8.62%
[13]
  inhibition: 44.9%
[14]
  inhibition: 2.29%
[15]
  inhibition: 6.77%
[16]
  inhibition: 3.02%
[17]
  inhibition: 14.2%
[18]
  inhibition: 19.5%
[19]
  inhibition: 67.3%
[20]
  inhibition: 3.19%

## CS(=O)(=O)Nc1ccc(N/C=C2\C(=O)Nc3ccccc32)cc1
[1]
  inhibition: -2.44%
[2]
  inhibition: -0.5%
[3]
  inhibition: 0.24%
[4]
  inhibition: -0.45%
[5]
  inhibition: -1.26%
[6]
  inhibition: -0.97%
[7]
  inhibition: -0.53%
[8]
  inhibition: 7.44%
[9]
  inhibition: -0.58%
[10]
  inhibition: 3.4%
[11]
  inhibition: 2.23%
[12]
  inhibition: -2%
[13]
  inhibition: 0.29%
[14]
  inhibition: -0.53%
[15]
  inhibition: 0.61%
[16]
  inhibition: -0.94%
[17]
  inhibition: -1.13%
[18]
  inhibition: -0.7%
[19]
  inhibition: -4.5%
[20]
  inhibition: -3.28%

## COc1cc2ncn(-c3cc(O[C@@H](C)c4ccccc4Cl)c(C(N)=O)s3)c2cc1OC
[1]
  inhibition: 1.42%
[2]
  inhibition: 0.91%
[3]
  inhibition: 0.43%
[4]
  inhibition: 3.35%
[5]
  inhibition: 11.4%
[6]
  inhibition: 11.6%
[7]
  inhibition: 4.79%
[8]
  inhibition: 5.46%
[9]
  inhibition: 0.94%
[10]
  inhibition: 2.16%
[11]
  inhibition: 0.82%
[12]
  inhibition: 4.37%
[13]
  inhibition: 4.38%
[14]
  inhibition: 1.75%
[15]
  inhibition: 3.87%
[16]
  inhibition: 3.42%
[17]
  inhibition: 4.55%
[18]
  inhibition: 5.28%
[19]
  inhibition: 3.1%
[20]
  inhibition: 3.01%

## COC(=O)Nc1nc2cc(Oc3ccc(NC(=O)Nc4cccc(C(=O)O)c4)cc3)ccc2[nH]1
[1]
  inhibition: 1.42%
[2]
  inhibition: 1.5%
[3]
  inhibition: -0.52%
[4]
  inhibition: -1.21%
[5]
  inhibition: -0.25%
[6]
  inhibition: 1.28%
[7]
  inhibition: 1.24%
[8]
  inhibition: 2.84%
[9]
  inhibition: 0.88%
[10]
  inhibition: 0.91%
[11]
  inhibition: 2.53%
[12]
  inhibition: -3.91%
[13]
  inhibition: 0.18%
[14]
  inhibition: -3.01%
[15]
  inhibition: -3.65%
[16]
  inhibition: 0.02%
[17]
  inhibition: 1.6%
[18]
  inhibition: -0.35%
[19]
  inhibition: 3.15%
[20]
  inhibition: 2.38%

## COc1ccccc1Nc1ncc(-c2ccccc2)o1
[1]
  inhibition: -5.48%
[2]
  inhibition: -2.78%
[3]
  inhibition: 0.73%
[4]
  inhibition: 0.66%
[5]
  inhibition: -3.3%
[6]
  inhibition: -5.77%
[7]
  inhibition: 4.65%
[8]
  inhibition: 2.42%
[9]
  inhibition: 1.36%
[10]
  inhibition: 2.44%
[11]
  inhibition: 7.73%
[12]
  inhibition: 1.58%
[13]
  inhibition: 3.65%
[14]
  inhibition: 0.95%
[15]
  inhibition: 1.01%
[16]
  inhibition: 1.34%
[17]
  inhibition: -6.48%
[18]
  inhibition: 7.06%
[19]
  inhibition: 7.33%
[20]
  inhibition: -0.19%

## N#Cc1c(NC(=O)c2cccc3ccccc23)sc2c1CCCC2
[1]
  inhibition: -0.22%
[2]
  inhibition: -0.12%
[3]
  inhibition: 0.93%
[4]
  inhibition: 1.57%
[5]
  inhibition: 7.78%
[6]
  inhibition: 6.93%
[7]
  inhibition: 1.95%
[8]
  inhibition: 2.56%
[9]
  inhibition: 1.14%
[10]
  inhibition: 2.63%
[11]
  inhibition: 1.52%
[12]
  inhibition: 1.59%
[13]
  inhibition: 1.98%
[14]
  inhibition: 0.26%
[15]
  inhibition: 1.22%
[16]
  inhibition: 1.24%
[17]
  inhibition: -1.28%
[18]
  inhibition: 3.52%
[19]
  inhibition: 3.65%
[20]
  inhibition: 2.48%

## CCn1c(-c2nonc2N)nc2c(C#CC(C)(C)O)nc(OC[C@@H](N)c3ccccc3)cc21
[1]
  inhibition: 12%
[2]
  inhibition: 48.2%
[3]
  inhibition: 11.1%
[4]
  inhibition: 48.5%
[5]
  inhibition: -5.71%
[6]
  inhibition: 8.99%
[7]
  inhibition: 1.92%
[8]
  inhibition: 19.7%
[9]
  inhibition: 5.44%
[10]
  inhibition: 36%
[11]
  inhibition: 0.47%
[12]
  inhibition: 77.5%
[13]
  inhibition: 79.3%
[14]
  inhibition: -2.77%
[15]
  inhibition: 8.94%
[16]
  inhibition: 6.21%
[17]
  inhibition: 36%
[18]
  inhibition: 81.4%
[19]
  inhibition: 96.8%
[20]
  inhibition: 8.95%

## Nc1ncnc2occ(-c3ccc(NC(=O)Nc4cccc(C(F)(F)F)c4)cc3)c12
[1]
  inhibition: -3.03%
[2]
  inhibition: 0.21%
[3]
  inhibition: 0.84%
[4]
  inhibition: 1.21%
[5]
  inhibition: 6.35%
[6]
  inhibition: 19.5%
[7]
  inhibition: 3.31%
[8]
  inhibition: 20.8%
[9]
  inhibition: 21%
[10]
  inhibition: 73.5%
[11]
  inhibition: -1.02%
[12]
  inhibition: 2.38%
[13]
  inhibition: 4.85%
[14]
  inhibition: 0.88%
[15]
  inhibition: 1.68%
[16]
  inhibition: 0.7%
[17]
  inhibition: 12.6%
[18]
  inhibition: 0.55%
[19]
  inhibition: 6.96%
[20]
  inhibition: -0.58%

## CC1=C(C(=O)Nc2ccc3[nH]ncc3c2)C(c2ccc(F)cc2)NC(=O)N1 (stereo not given)
[1]
  inhibition: 2.04%
[2]
  inhibition: 12.4%
[3]
  inhibition: 5.57%
[4]
  inhibition: 29.9%
[5]
  inhibition: 8.51%
[6]
  inhibition: 34.2%
[7]
  inhibition: 3.34%
[8]
  inhibition: 16.7%
[9]
  inhibition: 1.64%
[10]
  inhibition: 13.8%
[11]
  inhibition: 0.63%
[12]
  inhibition: 3.81%
[13]
  inhibition: 30.4%
[14]
  inhibition: 0.69%
[15]
  inhibition: 0.39%
[16]
  inhibition: -0.65%
[17]
  inhibition: 1.36%
[18]
  inhibition: 3.55%
[19]
  inhibition: 10.8%
[20]
  inhibition: 0.38%

## CCc1cccc(NC(=O)Nc2ccc(Oc3ccc4nc(NC(=O)OC)[nH]c4c3)cc2)c1
[1]
  inhibition: 1.75%
[2]
  inhibition: 2.04%
[3]
  inhibition: 0.03%
[4]
  inhibition: 0.65%
[5]
  inhibition: -4.58%
[6]
  inhibition: -1.65%
[7]
  inhibition: 1.22%
[8]
  inhibition: 1.3%
[9]
  inhibition: 4.31%
[10]
  inhibition: 5.19%
[11]
  inhibition: 2.37%
[12]
  inhibition: 2.93%
[13]
  inhibition: 0.86%
[14]
  inhibition: 0.7%
[15]
  inhibition: 0.72%
[16]
  inhibition: 0.28%
[17]
  inhibition: 1.12%
[18]
  inhibition: 2.69%
[19]
  inhibition: 2.14%
[20]
  inhibition: 1.95%
